A number with no mark means an inactive call. The rule behind the calls is not given here.
Potency is the fitted concentration of half-maximal effect.

The subject of this assay is HIV-1 nucleocapsid protein NCp7 (binding to TG oligonucleotide). The assay is described as follows: HIV Nucleocapsid (AID 346).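 Note: potency is for inhibitors that block NC binding and lower polarization.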 The following applies: HIV-1 NC / fluorescein-TGTGTGTG probe, fluorescence polarization. The method in brief: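 Fluorescence polarization readout: labelled TG4xF oligo (10 nM) with 100 nM nucleocapsid protein, high-salt (250mM NaCl) Hepes pH 7.5 buffer containing zinc and fresh reducing agents. Compounds added by pin tool; incubation 1 hr, room temperature.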
Consider `COCC(=O)N1CCC[C@@]2(CCN(C(=O)Nc3ccc(OC)cc3)C2)C1`, for which the Potency is above 20 µM.
The same measure for `O=C(Nc1ccccc1)N1CCC2(CC1)CCN(C(=O)c1csnn1)CC2`: above 20 µM; for `COC(=O)N1CCC[C@@]2(CCN(c3ccccc3)C2)C1`: above 20 µM; for `O=C(c1cccc(F)c1)N1CCC2(CCCN(c3ccccn3)C2)CC1`: above 20 µM.
For `Cc1cnc(CNc2cc(-c3ccc(C(=O)N(C)C)cc3)ncn2)cn1`, the Potency was above 20 µM.
The same measure for `Cc1nc2cnc(N3CCOCC3)nc2n(C2CC2)c1=O`: above 20 µM; for `COc1ccc(NC(=O)N2CCCC3(CCN(C(=O)c4cnccn4)CC3)C2)cc1`: above 20 µM.
The same measure for `COCCNc1ncnc2ccc(-c3cccnc3)cc12`: above 20 µM.
For `COCCn1c(=O)c(C)nc2cnc(Nc3cccc(OC)c3)nc21`, the Potency is above 20 µM.
For `CN(C)C(=O)c1ccc(-c2nc(NCc3cccnc3)c3ccccc3n2)cc1` the value was above 20 µM.
As for `O=c1c(-c2ccc(F)cc2)nc2cnc(Oc3cccc(Cl)c3)nc2n1C1CC1`, the Potency was above 20 µM.
As for `COc1ncc2nc(-c3ccc(F)cc3)c(=O)n(CCc3ccccc3)c2n1`, the Potency was above 20 µM.
For `O=S(=O)(c1ccccc1)N1CCC2(CC1)CN(Cc1nccs1)C2` the value was above 20 µM.
Take `O=c1c(-c2ccc(F)cc2)nc2cnc(Oc3ccccc3)nc2n1Cc1cccs1`: the Potency was above 20 µM.
Consider `COc1ccccc1CNc1nc(-c2ccc3c(c2)OCO3)nc2ccccc12`, for which the Potency is above 20 µM.
For `Cc1noc(C)c1-c1ccc2ncnc(NC3CCNCC3)c2c1` the value was above 20 µM.
The same measure for `COc1ccc(NC(=O)N2CCCC3(CCN(C(=O)c4ccco4)CC3)C2)cc1`: above 20 µM; for `O=C(c1ccncc1)N1CCC2(CC1)CN(c1ccncc1)C2`: above 20 µM.
For the compound `COc1ccc2[nH]cc(CCNc3cc(-c4cccc(C#N)c4)ncn3)c2c1`, the Potency is above 20 µM.
Take `c1cncc(-c2nccc(NCc3cccs3)n2)c1`: the Potency is above 20 µM.
For `c1ccc(-c2cccc(N3CC4(CCNCC4)C3)c2)cc1` the value was above 20 µM; for `Cn1c(=O)c(-c2ccc(Cl)cc2)nc2cncnc21`, above 20 µM.
As for `COc1ccc2[nH]cc(CCNc3cc(-c4ccccc4OC)ncn3)c2c1`, the Potency is above 20 µM.
For `CC(=O)NCCNc1cc(-c2ccccc2CN(C)C)ncn1` the value was above 20 µM.
The same measure for `c1csc(CNc2ncncc2-c2ccoc2)c1`: above 20 µM.

These data come from PubChem BioAssay (NCATS).
